Inconclusive results are not listed. Where a call stands in place of a potency, no number is given. Activity calls are given as the source filed them. Calls come from the whole dose curve; as a rule, active = well fitted inhibition curve with a large enough effect; inconclusive = small, poorly fitted or top-dose-only effect; inactive = no such curve, though single readings can be large or run the other way.
Potency is the fitted concentration of half-maximal effect.

Tumor susceptibility gene 101 protein (Homo sapiens), sequence (Q99816 whole entry, looked up, the tested form may be a part): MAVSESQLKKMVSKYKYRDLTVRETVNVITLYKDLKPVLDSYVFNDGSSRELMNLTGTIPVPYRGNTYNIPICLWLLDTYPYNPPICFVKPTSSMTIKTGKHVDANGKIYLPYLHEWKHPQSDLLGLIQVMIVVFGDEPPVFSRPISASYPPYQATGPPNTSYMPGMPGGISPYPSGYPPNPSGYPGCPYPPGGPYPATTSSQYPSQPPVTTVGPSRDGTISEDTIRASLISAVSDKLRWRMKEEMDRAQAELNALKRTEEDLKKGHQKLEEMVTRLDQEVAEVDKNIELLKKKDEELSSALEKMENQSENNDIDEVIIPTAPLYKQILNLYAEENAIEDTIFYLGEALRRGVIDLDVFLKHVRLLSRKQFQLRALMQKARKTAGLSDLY

In this test the target is Tumor susceptibility gene 101 protein (Homo sapiens) (UniProt Q99816). Description: qHTS Assay for Iinhibitors of HIV-1 Budding by Blocking the Interaction of PTAP/TSG101: Hit Validation in TR assay. To be noted: Tsg101 binding domain + Texas Red-labeled PTAP peptide, fluorescence polarization, 20 min; series mostly up to 57.5 µM. The essentials:
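Texas Red-PTAP peptide (50 nM) binding to Tsg101 binding domain (10 uM), both final, in pH 7.5 HEPES buffer, read as polarization after 20 min at room temperature; compounds pinned before peptide addition.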
`Oc1ccc2ccc3cccc[n+]3c2c1`: the Potency result is “inactive”.
The value for `COCC1CCN(Cc2c(C(=O)N3CCc4ccccc4C3)nc3ccc(Cl)cn23)C1` (stereo not given) was “inactive”; that for `COc1ncnc2c1NC1=C(S2)C(=NCCC(=O)O)CC(C)(C)C1` was “inactive”.
Turning to `CC(=O)Nc1ccc(N=Cc2c(O)ccc3ccccc23)cc1`, the Potency entry is “inactive”.
The value for `COc1ccc(OC)c2c1C(=O)c1ccccc1C2=O` was “inactive”.
The value for `CCN1CC=C2C(C#N)=C(N)C(C#N)(C#N)C(CCc3ccccc3)C2C1` (stereo not given) was 11.6 µM (active); that for `C=CCn1c(=O)[nH]c2nc3cc(N=CN(C)C)c(C)cc3nc2c1=O` was 18.3 µM (active); that for `CC(=O)c1ccc2c(c1)c(C#N)c1ccccc1[n+]2[O-]` was “inactive”.
The value for `O=C(NCc1ccccc1Br)c1cccc2c1C(=O)c1ccc(N3CCC(Cc4ccccc4)CC3)cc1S2(=O)=O` was “inactive”; that for `Cc1ccc2nc(-c3ccco3)c(Nc3ccccc3)n2c1` was “inactive”; that for `CCOc1ccc(NC(=O)N(C2CCCCC2)C(C)c2ccncc2)cc1` (stereo not given) was “inactive”.
On to `O=C1CCCC2=C1Sc1ccc(Cl)cc1N2`, for which the Potency result is “inactive”.
The value for `Cc1cc(/C=C2\SC(=S)N(Cc3ccco3)C2=O)c(C)n1-c1cccnc1` was “inactive”; that for `CN(C)c1ccc(N=Cc2nc(-c3ccccc3)oc2O)cc1` was “inactive”; that for `Cc1cc(C=C2C(=O)c3ccccc3C2=O)c(C)n1-c1ccc(Cl)cc1` was “inactive”.
`Cn1nc(-c2ccccc2)c2nc3ccccc3nc21`: the Potency entry is “inactive”.
On to `O=[N+]([O-])c1cc(Cl)cc(/C=N/NC(=S)Nc2ccc(S(=O)(=O)N3CCOCC3)cc2)c1O`, for which the Potency result was “inactive”.
The value for `O=[N+]([O-])c1ccc(-c2ccc(/C=N/Nc3nc(N4CCCC4)nc(N4CCCC4)n3)o2)cc1` was “inactive”; that for `CC1=Nc2ccccc2/C1=C\c1nc(-c2ccc(F)cc2)oc1O` was “inactive”; that for `Cn1c(=O)c(Nc2ccc(Cl)cc2)c2c3c(cccc31)C(=O)c1ccccc1-2` was “inactive”.

The record behind these values is PubChem BioAssay AID651599 (National Center for Advancing Translational Sciences (NCATS), 2012).
